Assay outcomes as filed in PubChem.
Shown are actives, neighbours in structure and some others; about 3% of the full set was active somewhere.
HEK293 viab – reduces viability of HEK-293 SNCA reporter cells. HEK-293-SNCA-luc viability, GF-AFC fluorescence, 24 h. Potency, µM (top dose mostly 57.1 µM), for inactives: at the top dose activity change, negative = cytotoxicity, most hits filed as cytotoxic. 150,000 tested, 0.12% active. AID 1671193;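 further: potency means the concentration at half of the fitted maximal effect; 0% = DMSO-treated cells and -100% = medium-only wells without cells; nearly all actives have a fitted effect of over 30% in size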
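Cytotoxicity counterscreen: after 24 h compound treatment of genome-edited SNCA-luciferase HEK-293 cells, live-cell protease substrate GF-AFC read by fluorescence after 30 min; activity scaled between DMSO (0%) and medium-only (-100%), curves Hill-fitted.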
KDM5B inhibitor – KDM5B demethylase inhibition. 220,000 tested, 2.6% active. KDM5B demethylase, FDH-coupled NADH fluorescence (FDH is formaldehyde dehydrogenase). Potency, µM (highest dose often 57.7 µM), hits mostly inhibitors. Q9UGL1. AID 1347165; further: potency means the concentration at half of the fitted maximal effect; 0% is about no effect; nearly all actives have a fitted effect of over 70% in size
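KDM5BΔAP (200 nM final) in 50 mM HEPES pH 7.5, 0.01% Tween-20 was preincubated 10 min at RT with compound over a concentration range. Substrate mix (H3K4me3 12.5 µM, α-KG 25 µM, Fe²⁺, ascorbate, NAD⁺, FDH) was added, and NADH fluorescence change over 30 min gave dose-response curves.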
SNCA expr inh – SNCA gene expression inhibition. HEK-293 SNCA-luciferase knock-in, luminescence, 24 h. AID 1671194. 140,000 tested, 0.17% active. Potency, µM (highest dose often 57.2 µM), for the others: at the highest dose activity change, negative = inhibition, hits mostly inhibitors;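 further: potency means the concentration at half of the fitted maximal effect; plate controls were DMSO cells for no effect and cell-free wells for full effect; nearly all actives have a fitted effect of over 45% in size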
IP6K1 inhibitor – blocks human inositol hexakisphosphate kinase 1. 140,000 tested, 0.81% active. activity change, % (series mostly up to about 58 µM). IP6K1 kinase, ADP-Glo luminescence, 2 h; hits give low values. Q92551; in the data active means activity change below about -25%; further: on the % scale 0 is the no-effect control and ±100 the full control effect
Target sequence (Q92551 whole entry, looked up): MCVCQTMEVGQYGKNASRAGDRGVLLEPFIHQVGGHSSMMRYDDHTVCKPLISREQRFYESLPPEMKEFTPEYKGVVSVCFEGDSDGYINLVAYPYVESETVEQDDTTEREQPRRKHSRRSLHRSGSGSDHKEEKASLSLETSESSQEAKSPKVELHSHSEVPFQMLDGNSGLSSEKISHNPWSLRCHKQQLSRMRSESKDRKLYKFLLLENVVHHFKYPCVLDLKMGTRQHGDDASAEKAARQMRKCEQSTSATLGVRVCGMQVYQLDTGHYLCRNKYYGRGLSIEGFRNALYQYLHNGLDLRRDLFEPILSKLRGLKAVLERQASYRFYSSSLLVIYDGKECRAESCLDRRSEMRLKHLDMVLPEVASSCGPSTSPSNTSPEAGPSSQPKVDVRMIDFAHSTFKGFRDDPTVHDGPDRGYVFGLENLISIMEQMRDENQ
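ADP-Glo luminescence measures ADP made by human IP6K1 during a 2 h RT reaction with ATP/IP6 (mix at 1.3 mM/130 uM); top library doses 57.5 and 19.1 uM final.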
Numbers without * were called inactive; [ ] = dose if it differs, or a comment. Unless noted, the call rests on the fitted dose curve; in most records, active means well fitted curve in the direction sought with a large enough effect; inconclusive means small, poorly fitted or top-dose-only effect, or another doubt; inactive means no such curve, though single readings can be large; an effect the other way counts as inactive or inconclusive.

COc1ccc(C(=O)Nc2ccc(-c3noc([C@@H]4CCCN4Cc4ccc(Cl)cc4)n3)cn2)cc1 was read as HEK293 viab -4%, KDM5B inhibitor 32µM*, SNCA expr inh -5% and IP6K1 inhibitor -11.
For Cc1cc(F)ccc1S(=O)(=O)NCCc1csc2nc(-c3ccc(Cl)cc3)nn12 the results were KDM5B inhibitor inactive.
`Cc1nc(Nc2n[nH]c3c2CN(C(=O)N[C@H](CN(C)C)c2ccccc2)C3(C)C)c2sccc2n1` gave HEK293 viab inconclusive, SNCA expr inh 0.015µM* and IP6K1 inhibitor 28.
Screening Cc1cccc(N2C(=O)CSC23CCN(C(=O)C2CC2)CC3)c1 returned HEK293 viab 8%, KDM5B inhibitor 25µM*, SNCA expr inh -22% and IP6K1 inhibitor 2.
Cc1cccc(C(=O)Nc2c(-c3ccccc3)nc3cc(C)ccn23)c1 was read as HEK293 viab inconclusive, KDM5B inhibitor inactive, SNCA expr inh 28% and IP6K1 inhibitor 4.
`COc1ccc(-c2ccnc(N[C@H]3CO[C@H]4[C@@H]3OC[C@@H]4NC(=O)NCc3ccccc3)n2)cc1` gave HEK293 viab -8%, KDM5B inhibitor 25µM*, SNCA expr inh inconclusive and IP6K1 inhibitor -16.
For O=C1Nc2ccc(-c3ccc(Cl)cc3)cc2C(=O)N2CCN(C(=O)C3CCCCC3)C[C@H]12 the results were HEK293 viab -19%, KDM5B inhibitor 25µM*, SNCA expr inh inconclusive and IP6K1 inhibitor -8.
`CN1CCc2c(sc3c2C(=O)NC(c2ccc(OC(=O)c4ccc(C(C)(C)C)cc4)cc2)N3)C1` (stereo not drawn) gave HEK293 viab inconclusive, KDM5B inhibitor inconclusive, SNCA expr inh 1µM* and IP6K1 inhibitor -10.
CN(CCOc1ccc(Cl)cc1)Cc1nc(N)nc(N)n1 was read as KDM5B inhibitor inactive.
O=C(Cn1nc(-c2ccccc2)ccc1=O)NCCCN1CCOCC1 was read as KDM5B inhibitor inactive.
COc1ccc(Cl)cc1-c1ccc2c(c1)C(=O)N1CC[C@H](N)C[C@H]1C(=O)N2 was read as HEK293 viab -1%[87.6 µM], KDM5B inhibitor inconclusive, SNCA expr inh -22%[87.6 µM] and IP6K1 inhibitor -11.
Screening CCCn1c(SCc2ncc(-c3ccc(Cl)cc3)o2)n[nH]c1=O returned KDM5B inhibitor inactive.
`COc1ccccc1-c1noc(-c2nnn3c2COC(c2ccc(F)cc2)C3)n1` (stereo not drawn) gave HEK293 viab -2%, KDM5B inhibitor inconclusive, SNCA expr inh -5% and IP6K1 inhibitor 9.
`COc1cncc(Nc2ncc(-c3cccc(N(C)C)c3)c3c2OCC3)c1` gave HEK293 viab -13%[87.6 µM], KDM5B inhibitor 32µM*, SNCA expr inh inconclusive and IP6K1 inhibitor 20.
Nc1cccn2nc(-c3ccccc3)nc12 was read as HEK293 viab 1%, KDM5B inhibitor 28µM*, SNCA expr inh 165% and IP6K1 inhibitor 12.
For O=C(Cc1cccc(F)c1)NC1CCN(c2cc(-c3cccs3)[nH]n2)C1 (stereo not drawn) the results were HEK293 viab -4%, KDM5B inhibitor inconclusive, SNCA expr inh 12% and IP6K1 inhibitor -3.
`COc1ccc(S(=O)(=O)NC[C@@H]2C=C(C)[C@H](CC(=O)N3CCN(C)CC3)C[C@H]2C(C)C)cc1` gave HEK293 viab -16%, KDM5B inhibitor inactive, SNCA expr inh -11% and IP6K1 inhibitor 13.
For CCOC(=O)N1CCC(NC(=O)c2cc3ccc(OC)cc3[nH]2)CC1 the results were KDM5B inhibitor inactive.
For CCCNC(=O)[C@H]1O[C@H]1C(=O)N[C@H](C(=O)N1CCC[C@@H]1C(=O)OC)C(C)CC (stereo partly drawn) the results were HEK293 viab 22µM* and SNCA expr inh inconclusive.
For O=C(Cn1cnc(S(=O)(=O)N2CCOCC2)c1)N1CCN(c2ccc(F)cc2)CC1 the results were KDM5B inhibitor inactive.
`O=C(c1ccc(Cl)cc1)N1CC2(CCN(CC3CCCC3)C2)OCc2ccccc21` (stereo not drawn) gave HEK293 viab -16%, KDM5B inhibitor inactive, SNCA expr inh 9% and IP6K1 inhibitor -1.
`CC1(C)CC(Nc2nccc(-c3cnn(-c4ccccc4)c3)n2)CC(C)(C)N1` gave HEK293 viab -7%, KDM5B inhibitor 28µM*, SNCA expr inh 2% and IP6K1 inhibitor 1.
Screening COCCNc1nc2cc(C(=O)N3CC[C@H](CO)[C@@H](O)C3)ccc2n1C returned HEK293 viab 4%, KDM5B inhibitor 28µM*, SNCA expr inh 2% and IP6K1 inhibitor -10.
Screening O=C(NCC(F)F)c1cc(Br)cn2ccnc12 returned HEK293 viab inconclusive, KDM5B inhibitor 40µM*, SNCA expr inh 50%[87.6 µM] and IP6K1 inhibitor 6.
CNC(=O)c1cnn2ncccc12 was read as HEK293 viab -1%[87.6 µM], KDM5B inhibitor 32µM*, SNCA expr inh -9%[87.6 µM] and IP6K1 inhibitor -4.
`CNc1c(NC(=O)CC(=O)OC)c(=O)oc2ccccc12` gave KDM5B inhibitor inactive.
`Cc1nn2c(c1-c1cccnc1N1CCOCC1)N(CCCc1ccccc1)CCC2` gave HEK293 viab -23%[87.6 µM], KDM5B inhibitor inactive, SNCA expr inh inconclusive and IP6K1 inhibitor -4.
Screening Cc1noc(C)c1-c1cc(-c2ccc(CO)cc2)cn2cncc12 returned HEK293 viab -6%[87.6 µM], KDM5B inhibitor 35µM*, SNCA expr inh 7%[87.6 µM] and IP6K1 inhibitor -16.
Screening CC(C)N(Cc1ccccc1)Cc1nnc2cc(-c3nc(-c4ccccc4)no3)ccn12 returned HEK293 viab -3%, KDM5B inhibitor 28µM*, SNCA expr inh 96% and IP6K1 inhibitor 10.
Screening CC(C)c1nnc(NC(=O)c2cc(=O)c3cc(Cl)cc(Cl)c3o2)s1 returned KDM5B inhibitor inactive.
Screening CC(=O)Nc1ccc(NC(=O)C2CC(=O)N(c3n[nH]c4cccc(F)c34)C2)cc1 (stereo not drawn) returned HEK293 viab 1%, KDM5B inhibitor 35µM*, SNCA expr inh -6% and IP6K1 inhibitor -12.
O=C(CCNc1c(-c2ccc(F)cc2)nc2cnccn12)N1CCCCC1 was read as HEK293 viab 25%, KDM5B inhibitor 22µM*, SNCA expr inh -2% and IP6K1 inhibitor 16.
`CC(C)(C)c1nc(C(=O)NCc2ccc(F)cc2)n2ccncc12` gave HEK293 viab 4%, KDM5B inhibitor 100µM*, SNCA expr inh -8% and IP6K1 inhibitor -8.
For CCc1c(C)cc(C(=O)N[C@H]2CCOC[C@H]2C2CCOCC2)c(=O)n1C the results were HEK293 viab 2%, KDM5B inhibitor 25µM*, SNCA expr inh 4% and IP6K1 inhibitor 25.
Screening CN(C)c1ccc(-c2nc(C3CC(=O)N(c4ccc(Cl)cc4)C3)no2)cc1 (stereo not drawn) returned HEK293 viab 11%, KDM5B inhibitor 4µM*, SNCA expr inh -11% and IP6K1 inhibitor 0.
O=C(Oc1cccc2cccnc12)c1ccccc1 was read as HEK293 viab 31%[23.9 µM], SNCA expr inh -3%[25.6 µM] and IP6K1 inhibitor 32.
Screening c1ccc2c(CCNc3ccc(Nc4ccncc4)cc3)c[nH]c2c1 returned HEK293 viab -12%, SNCA expr inh inconclusive and IP6K1 inhibitor 23.
O=C(NCc1cccc(F)c1)C1CCCN(c2nc3ncccc3o2)C1 (stereo not drawn) was read as HEK293 viab -1%[87.6 µM], KDM5B inhibitor inactive, SNCA expr inh -19%[87.6 µM] and IP6K1 inhibitor 10.
